Screening results (PubChem BioAssay)
MbtI inh: inhibitors of Mycobacterium tuberculosis siderophore enzyme MbtI; hit rate 0.89% among 100,000; purified MbtI enzyme, fluorescence intensity read-out; P9WFX0; inhibition, % (concentration not given with the values); in the data active = inhibition mostly above about 56%, no sharp cut-off; inactive = mostly below about 77%
AID504770: growth inhibitors of E. coli YBA685 in a screen for V. cholerae RctB (chromosome II replication) inhibitors. E. coli YBA685 rctB-dependent plasmid, OD600 growth, 3 h; stronger effect = lower value. z-score (no concentration beside the values). hit rate 0.27% among 130,000. AID 504770; in the data active = z-score below about -2, passing the limit was not always enough
PV pol inh: inhibitors of poliovirus RNA polymerase binding and polymerization; P03300; poliovirus polymerase elongation, fluorescence polarization; stronger effect = lower value; % elongation, % (compound at 16.7 µg/mL); hit rate 0.66% among 150,000; in the data active = % elongation below about 90%
Mtb MenB inh: Mtb MenB enzyme inhibition. MenB enzyme assay, absorbance read-out. inhibition, % (test concentration not listed). P9WNP5. hit rate 0.43% among 100,000; in the data active = inhibition above about 21%, passing the limit was not always enough
Target sequence (P9WNP5 whole entry, looked up): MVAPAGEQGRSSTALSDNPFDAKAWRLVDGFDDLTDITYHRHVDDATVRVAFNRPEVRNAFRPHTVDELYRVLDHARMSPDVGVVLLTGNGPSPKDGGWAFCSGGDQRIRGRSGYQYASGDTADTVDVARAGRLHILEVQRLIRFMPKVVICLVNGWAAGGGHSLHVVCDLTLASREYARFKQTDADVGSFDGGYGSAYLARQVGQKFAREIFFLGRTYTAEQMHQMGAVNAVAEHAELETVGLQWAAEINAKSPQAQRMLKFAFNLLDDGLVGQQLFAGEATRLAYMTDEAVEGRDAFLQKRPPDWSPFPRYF
Active calls of the source: *; i = inactive; x = no result shown; ! = a repeat was not active. Compounds with a hit are over-represented: about 1.5% of the library has one in this group of screens.

SMILES	MbtI inh	AID504770	PV pol inh	Mtb MenB inh
COC(=O)C(C)N1C(=O)S/C(=C/c2cc(C)n(-c3ccc4c(c3)OCO4)c2C)C1=O (stereo not given)	-2	-0.45	103	-83
CC(=O)N1C(=O)/C(=C2\SC(=S)N(C(C)C(=O)O)C2=O)c2ccccc21 (stereo not given)	9	1.7	103	34*
O=C(O)c1nccnc1C(=O)Nc1ccc(N2CCOCC2)cc1	5	1.5	101	-10
COc1ccc(C(=O)Cc2ccccc2OC(=O)c2ccccc2)cc1	-8	0	101	x
O=C(COC(=O)c1ccccc1Cl)c1ccc(Cl)cc1	-8	-0.45	105	2
Cc1cc(-n2sc3ccccc3c2=O)c2ccccc2n1	-2	1.9	121	2
COC(=O)c1nc(S(C)(=O)=O)ncc1Cl	12	-2.7*	96	-7
COc1ccc(-c2sccc2C(C)C(=O)O)cc1 (stereo not given)	6	0.75	105	27*
O=C1C=CC(=NS(=O)(=O)c2ccc(C(=O)O)cc2)C=C1	91*	-0.55	99	13
CCC(C)NC(=O)Nc1cccc2ccccc12 (stereo not given)	-36	-0.8	103	-30
CCCCN(C)C(=O)CCC(=O)NNc1nc2ccccc2c2nc(C)nn12	x	x	81*	x
COc1ccc(CCN=C2SCCN2C(=O)c2ccc(NC(N)=O)cc2)cc1	16	0.8	100	-6
COC(=O)c1c(-c2cccs2)csc1NC(=O)COc1ccccc1	x	x	66*	x
COc1cccc(N2CCN(C(=O)CCCn3sc4ccccc4c3=O)CC2)c1	97*	-0.8	99	-40
CC1CC(C)CN(CCC(=O)Nc2ccccc2F)C1 (stereo not given)	12	0.2	100	-52
COc1cccc(NC(=O)c2ccc(OC(=S)N3CCC(C)CC3)cc2)c1	x	-2.8*	106	1
OC(CNC1CCCCC1)COc1ccc(-c2ccccc2)cc1 (stereo not given)	x	-0.1	x	x
CC(C)NC(=S)N/N=C/c1cccc(O)c1	16	-0.35	104	-7
COC(=O)/C=C1/OC(c2ccccc2)=CC1=O	89*	1.6	139	-25
Cc1[nH]n(-c2nc3ccccc3[nH]2)c(=O)c1C1OC(=O)c2ccccc21 (stereo not given)	100*	-0.65	62*	-21
COc1ccc(CCNC(=S)N2CCCC2)cc1OC	-16	-0.95	100	-24
O=C(Cn1c(CCCO)nc2ccccc21)N1CCc2ccccc21	96*	-0.2	99	-5
O=C(NC1CCCCC1)c1sc(=S)n2c1[nH]c(=O)c1ccccc12	96*	1.9	98	2
COc1cc2c(cc1OC)CC1(C2)c2ccccc2CN1C	x	-0.4	101	-20
COC(=O)c1cc(C)sc1N	95*	-1.6	100	8
SMILES	MbtI inh	AID504770	PV pol inh	Mtb MenB inh
N#Cc1c(-c2ccccc2)cc(-c2ccccc2)nc1SCC(O)CS(=O)(=O)Cc1ccccc1 (stereo not given)	x	x	80*	x
C=C1C(C(=O)Nc2ccccc2N2CCOCC2)C1C(=O)Nc1ccccc1N1CCOCC1 (stereo not given)	-11	0.25	103	-26
O=C(COc1ccccc1)c1ccc(O)c(O)c1O	94*	-1.8	101	-21
O=C(N/N=C1/CCS(=O)(=O)c2ccc(F)cc21)c1ccccn1	-9	0	90*	15
Cc1ccc(C(=O)CC(C(=O)O)N2CCN(C)CC2)cc1 (stereo not given)	x	-1.3	104	31*
CC1CCCCN1C(=O)CSc1nnc(CNc2ccc(Cl)cc2)o1 (stereo not given)	5	-0.05	101	9
O=C1C(Sc2ncn[nH]2)=C/C(=N/S(=O)(=O)c2ccc(Cl)cc2)c2ccccc21	95*	-0.45	x	x
N#CSC1CC(=O)N(c2ccc(F)cc2)C1=O (stereo not given)	99*	-1.8	103	-11
N#CCCCn1c(-c2ccc(Cl)cc2)noc1=O	-3	-0.2	104	-29
CC1=C(c2ccccc2)S(=O)(=O)NC1=NC1CCCCC1C (stereo not given)	7	0.25	102	-7
CCn1cc(C(=O)NC2CCCc3ccccc32)c(=O)c2ccc(C)nc21 (stereo not given)	9	0.25	102	-19
COC(=O)c1cc(-c2ccco2)nc2c1cnn2Cc1ccc2c(c1)OCO2	-28	0.1	71*	3
Nc1cc(-c2ccccc2)c2ccccc2n1	x	-2.2*	102	-15
COc1ccc(N2CC(NC(=O)N(Cc3ccccc3)C(C)C)CC2=O)cc1 (stereo not given)	0	0.5	98	11
CCN(CC)C(=O)Cn1cc(S(=O)(=O)CC#N)c2ccccc21	-8	-1.3	105	-14
O=C1NC(=Nc2ccc(F)cc2)CS1	78*	0.85	95	-35
O=C(Nc1ccc(Cl)cc1Cl)c1c(O)c2c(n(Cc3ccco3)c1=O)CCCC2	x	0.15	103	-3
CC(C)C(=O)NCCCc1nc2ccccc2n1C	-7	-0.35	102	-6
NNC(=O)c1cc2ccccc2[nH]1	16	-0.35	100	4
COc1cc(-c2nnc(-c3ccc(N4CCOCC4)cc3)o2)cc(OC)c1OC	90	0.2	101	-6
Cc1ccc(NC(=O)Nc2cn(C)c(=O)c3ccccc23)c(Cl)c1	x	x	80*	x
CN(C)c1nc(-c2ccccc2)[n+](C)s1	32	-4*!	102	-25
NC(=NCCCCCCN=C(N)/N=C(\N)Nc1ccc(Cl)cc1)/N=C(\N)Nc1ccc(Cl)cc1	24	-5*	100	-5
COc1ccc(C)cc1NCC(=O)NC1CCCCC1	-11	0.25	x	-14
CCN(CCC#N)c1ccc(/C=C(\C#N)C(=O)NC(C)C)c(C)c1	18	0.8	125	-494
SMILES	MbtI inh	AID504770	PV pol inh	Mtb MenB inh
CC(O)(CNCc1ccc(Cl)cc1)CSc1ccc(Cl)cc1 (stereo not given)	x	0.35	x	x
O=C(Nc1ccc2c(c1)OCO2)c1cnn2c(C(F)(F)F)cc(-c3ccco3)nc12	-7	-0.05	99	-17
COc1ccc(NC(=O)C2C3NC(=S)NC2(C)Oc2ccccc23)cc1 (stereo not given)	39	-1.5	101	0
Cc1nonc1NC(=O)Nc1cccnc1	x	-2*	103	-11
CCOC(=O)c1sc2sc(C(=O)OCC)c3c2c1CN(Cc1ccccc1)C3	15	0.75	101	29
Nc1ccc2nc(CCCO)[nH]c2c1	59	0.75	54*	28
O=C(NC1CC1)c1cnn(-c2ccc(Cl)cc2)c1C(F)(F)F	x	0.1	x	x
NNC(=O)c1cc(=S)nc[nH]1	99*	-1.3	97	-35
CCN1CCN(c2ncc3c(n2)CCN(Cc2cc(F)cc(F)c2)C3)CC1	x	x	86*	x
Cc1cc(=O)[nH]c(SCc2cn3ccccc3n2)n1	x	-1.4	x	x
NC(=O)c1ccc(NC(=O)CSC(=O)c2ccccc2)cc1	70*	-0.6	102	x
O=C1CCCN2N=C(SC/C=C/c3ccccc3)SC2=N1	x	-0.75	x	x
O=C(O)CCC(=O)N1CC(=O)Nc2ccccc21	x	-0.05	96	-8
CN1CCC(=CC(=O)O)CC1	-5	-0.45	100	4
